Only some compounds are listed: those with a hit (about 2.6% of all), similar ones and a draw of the others.
TSG101-PTAP inh: qHTS Validation Assay for Inhibitors of HIV-1 Budding by Blocking the Interaction of PTAP/TSG101: Sytravon Library Screen | Tumor susceptibility gene 101 protein (Homo sapiens), Q99816 | Fluorescence polarization, FITC-PTAP peptide/Tsg101, 20 min | Potency, µM (titrated, usually from 115 µM), most hits filed as inhibitors | 44,000 tested, under 10 active | AID 1347069, 2019; also: potency is read from the fitted curve at half-maximal effect; 0% is about no effect
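Fluorescence polarization binding of Tsg101 binding domain (10 uM final) to FITC-labeled PTAP-motif peptide (50 nM final) in HEPES pH 7.5/NaCl/Tween 20/EDTA/TCEP buffer; 20 min at r.t. Actives by curve class, <25 µM, efficacy <60% inhibition.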
DRV1 agonist: qHTS for Agonists of Human Resolvin D1 Receptor DRV1 | Probable G-protein coupled receptor 32 (Homo sapiens), O75388 | hit rate 2.5% among 48,000 | activation, % at 76.9 µM | AID 1346428, 2018 | CHO-K1 GPR32 beta-arrestin PathHunter luminescence, 90 min; zero percent set by DMSO-only wells;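 active = activation of at least 60% and not above a set upper limit, about 1 call in 100 departs from these limits; inconclusive = activation of 40% to 60%, or above that upper limit; inactive = activation under 40%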; also: 0% is about no effect
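PathHunter beta-arrestin recruitment in CHO-K1 cells stably expressing ProLink-tagged GPR32. Cells were exposed to compound for 90 min at 37 C, then chemiluminescence was read after 1 h detection at ambient temperature; DMSO served as basal control.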
GALK inhibitor: qHTS Assay for Inhibitors of Human Galactokinase (GALK): NCGC Sytravon Library Screen | AID 1347072, 2019 | recombinant GALK, Kinase-Glo ATP luminescence, 1 h | 44,000 tested, under 10 active | P51570 | Potency, µM (series often up to 57.5 µM), for the others: at the highest dose activity, negative = inhibition, actives largely listed as inhibitors;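 also: plate controls were full GALK reaction for no effect and reaction lacking GALK for full effect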
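5 nM GALK with 35 µM ATP and 100 µM galactose in HEPES pH 8.0, MgCl2, NaCl, DTT, BSA; 1 h RT reaction, remaining ATP detected by Kinase-Glo Plus luminescence after 10 min; qHTS concentration series.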
FH mod: Identification of activators of human fumarate hydratase by quantitative high-throughput screening; Fumarate hydratase, mitochondrial (Homo sapiens), P07954; hit rate 0.22% among 54,000; Potency, µM (highest dose often 79.9 µM), inactives show top-dose activity change, negative = inhibition, most hits filed as inhibitors; FH coupled MDH/diaphorase resazurin fluorescence, 15 min; also: potency is read from the fitted curve at half-maximal effect; % is scaled to controls: 0 for no effect and ±100 for the full control effect; the screen sought activators but most active calls are inhibition curves; nearly all actives have a fitted effect of over 45% in size
B2AR arrestin ag: qHTS assay of beta-arrestin-biased ligands of beta2-adrenergic receptor: NCGC Sytravon Library Screen; Beta-2 adrenergic receptor (Homo sapiens), P07550; HTLA Tango cells, beta-arrestin recruitment, luciferase luminescence, 18 h; Potency, µM (titrated, usually from 46.1 µM), most hits filed as activators; 44,000 tested, under 10 active;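 also: potency is read from the fitted curve at half-maximal effect; 0% = DMSO and full agonism = EC100 isoproterenol or metaproterenol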
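Luminescence read-out: arrestin recruitment to recombinant beta2-AR releases tTA, inducing luciferase. Cells exposed 18 hr at 37 degrees C to up to 46 microM compound; %Activity from corrected signal, concentration-response curves classified by r2, magnitude and efficacy.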
GALC G270D act: A Novel Cell-Based Assay to Identify Small Molecules for B -Galactocerebrosidase; P54803; 145M-Twi-hGALC-G270D cells (Twitcher mouse brain line with human GALC G270D), HMU-beta-Gal fluorescence, 48 h; Potency, µM (highest dose often 57.5 µM), hits mostly activators; hit rate 0.1% among 45,000; AID 1159614, 2016; also: potency is read from the fitted curve at half-maximal effect; 0% is about no effect; nearly all actives have a fitted effect of over 65% in size
Target sequence (P54803 whole entry G286D): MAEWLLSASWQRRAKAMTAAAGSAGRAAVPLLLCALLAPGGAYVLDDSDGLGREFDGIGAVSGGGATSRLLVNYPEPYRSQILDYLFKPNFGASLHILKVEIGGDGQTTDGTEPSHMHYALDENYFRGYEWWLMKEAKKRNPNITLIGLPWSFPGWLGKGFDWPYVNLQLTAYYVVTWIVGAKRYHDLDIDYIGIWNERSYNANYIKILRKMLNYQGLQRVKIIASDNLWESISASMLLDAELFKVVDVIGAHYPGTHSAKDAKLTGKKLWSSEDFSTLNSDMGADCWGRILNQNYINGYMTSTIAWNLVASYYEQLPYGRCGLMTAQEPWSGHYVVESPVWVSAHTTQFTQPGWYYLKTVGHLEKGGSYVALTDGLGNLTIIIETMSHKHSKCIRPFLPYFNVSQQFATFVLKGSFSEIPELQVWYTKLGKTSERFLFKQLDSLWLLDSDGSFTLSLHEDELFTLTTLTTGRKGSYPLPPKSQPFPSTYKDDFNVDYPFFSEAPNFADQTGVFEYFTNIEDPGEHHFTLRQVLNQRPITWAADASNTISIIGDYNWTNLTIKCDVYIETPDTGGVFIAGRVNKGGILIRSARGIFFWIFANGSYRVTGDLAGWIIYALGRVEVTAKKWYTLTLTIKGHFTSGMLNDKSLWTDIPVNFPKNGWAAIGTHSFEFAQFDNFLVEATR
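Fluorescence readout: HMU-β-gal cleavage by mutant GALC (0.1 mM final, citrate/phosphate pH 5.2 with 1 mg/mL taurocholate), stopped with carbonate/bicarbonate plus Triton X-100. Cells: murine Twitcher 145M-Twi expressing human G270D GALC; qHTS for activators.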
* marks the source's active call; other numbers are inactive results; i = inactive; u = inconclusive; x = no result shown; [ ] = dose if it differs, or a comment. Unless noted, calls follow the shape of the dose curve; as a rule, active = well fitted curve in the direction sought with a large enough effect; inconclusive = small, poorly fitted or top-dose-only effect, or another doubt; inactive = no such curve, though single readings can be large; an effect the other way counts as inactive or inconclusive.

SMILES	TSG101-PTAP inh	DRV1 agonist	GALK inhibitor	FH mod	B2AR arrestin ag	GALC G270D act
CC(C)C(CO)Nc1nc(Nc2ccc(C(=O)O)c(Cl)c2)c2ncn(C(C)C)c2n1 (centres undefined)	x	x	x	-3%	x	x
Cc1ccc(CNC(=O)c2cc3c(s2)-c2ccc(Cl)cc2SC3)cc1	i	106*	-1%	-9%	i	i
CCOc1ccc(Nc2ncnc3c2nc2n3CCCCC2)cc1	i	85*	1%	-16%	i	i
Cc1ccc(NC(=O)c2sc3nc4c(cc3c2N)CN(Cc2ccccc2)CC4)cc1	i	116*	8%	-4%	i	i
C/C=C(\C)C(=O)OCC1OC(OC2OC(CO)C(O)C(O)C2O)C(O)C(O)C1O (centres undefined)	x	x	x	-2%[53.3 µM]	x	x
COc1ccc(-c2cc(C(=O)Nc3ccn(Cc4ccc(C)cc4)n3)no2)cc1OC	i	78*	3%	x	i	x
Fc1ccc(-n2ncc3c(Nc4ccc5c(c4)OCCO5)ncnc32)cc1	i	92*	1%	-32%	i	i
C=C1CCC2C(C(C)(C)O)CCC2(C)CC(O)C(=C)CCC1O (centres undefined)	x	x	x	6%[53.3 µM]	x	x
CCOCCCn1c(=N)c(C(=O)NCC2CCCO2)cc2c(=O)n3cc(C)ccc3nc21 (centres undefined)	i	-5	3%	-19%	i	i
CCOc1ccc(-c2nnc(SCC(=O)c3ccc(F)cc3)n2-c2ccccc2)cc1	i	-12	10%	4%	i	i
Cn1c(=O)c2c(nc(NCc3ccccc3)n2Cc2ccccc2)n(C)c1=O	i	17	0%	0%	i	i
CC(C)c1ccccc1NC(=O)CSc1nnc(COc2ccccc2Cl)o1	i	87*	1%	2%	i	i
CC(=O)c1cccc(NC(=O)c2sc3nc4c(cc3c2N)CCCC4)c1	i	u	2%	-3%	i	i
COc1cc(N2CCC(N(C)C)CC2)ccc1Nc1ncc(Cl)c(Nc2ccccc2P(C)(C)=O)n1	x	x	x	-1%	x	x
Fc1ccc(-n2ncc3c(NC4CCCCCC4)ncnc32)cc1	i	80*	-1%	-35%	i	i
COc1ccc(NS(=O)(=O)c2ccc3[nH]c4c(c3c2)CCCCC4)cc1	i	74*	-1%	-8%	i	i
COc1cccc(CN(C(=O)c2oc3ccccc3c2C)C2CCS(=O)(=O)C2)c1 (centres undefined)	i	-23	8%	-2%	i	i
Cc1oc2ccc(O)c(CN3CCN(C)CC3)c2c1C(=O)Nc1ccc(C(C)C)cc1	i	-7	4%	x	i	x
COc1ccc(-c2noc(CSc3nc(N)cc(=O)[nH]3)n2)cc1	i	98*	-2%	-18%	i	i
COc1ccc(N2CCN(CC(O)COc3ccc(C)c(C)c3)CC2)cc1 (centres undefined)	i	-23	0%	-26%	i	i
CCc1ccc(CNC(=O)c2ccc(-c3nc(CS(=O)(=O)c4ccccc4)c(C)o3)cc2)cc1	i	84*	-3%	x	i	x
CCC(=O)N1c2ccccc2CC1C(=O)NCCCN1CCN(c2ccc(OC)cc2)CC1 (centres undefined)	i	11	-4%	-10%	i	i
COc1ccc(CC(NC(C)=O)C(=O)O)cc1 (centres undefined)	x	x	x	-2%	x	x
CCn1c(SCC(=O)Nc2cc(C)ccc2F)nnc1-c1ccccc1O	i	82*	7%	-18%	i	i
NC(=O)c1cccc2cn(-c3ccc(C4CCCNC4)cc3)nc12 (centres undefined)	x	x	x	6%	x	x
SMILES	TSG101-PTAP inh	DRV1 agonist	GALK inhibitor	FH mod	B2AR arrestin ag	GALC G270D act
Cc1ccc(C(=O)c2cn(Cc3c(F)cccc3Cl)c3nc(C)ccc3c2=O)cc1	i	82*	0%	-9%	i	i
CCOc1ccccc1Nc1nc2ccccc2nc1NS(=O)(=O)c1ccc(Cl)cc1	i	67*	0%	4%	i	i
COc1ccc2cc3cc(C(=O)Nc4ccccc4C)oc3nc2c1	i	98*	1%	-2%	i	i
C=C1[C@H](OC(C)=O)[C@H]2[C@@H](OC(C)=O)C(C)C[C@]2(OC(C)=O)C(=O)[C@H](C)/C=C/C(C)(C)C(=O)[C@H](OC(=O)C(C)C)[C@H]1OC(C)=O (some centres undefined)	x	x	x	2%[20.6 µM]	x	x
CC(C)(C)c1ccc(C(=O)Nc2onc3c2CCCC3)cc1	i	88*	0%	u	i	i
O=C1c2ccccc2-c2nc3nnnn3nc21 (tested in a mixture with another compound)	x	x	x	0.89µM*	x	x
Cc1ccccc1OCC(=O)Nc1ccc2[nH]c(=O)sc2c1	i	109*	3%	-4%	i	i
Clc1cccc(-n2ncc3c(NC4CCCCC4)ncnc32)c1	i	109*	3%	u	i	i
CCOc1ccc(OCC)c(NC(=O)C(NS(=O)(=O)c2ccc(Br)s2)c2ccccc2)c1 (centres undefined)	i	85*	1%	7%	i	i
OC/C=C/c1ccc(O[C@@H]2O[C@H](CO)[C@@H](O)[C@H](O)[C@H]2O)cc1	x	x	x	0%[53.3 µM]	x	x
C/C=C1\[C@H](O[C@@H]2O[C@H](CO)[C@@H](O)[C@H](O)[C@H]2O)OC=C(C(=O)OCCc2ccc(O)cc2)[C@H]1CC(=O)OCCc1ccc(O)cc1	x	x	x	-6%[20.6 µM]	x	x
CC1(C)CC2C(O)C3=C(CC(C)(O)C2C1)C(=O)OC3O (centres undefined)	x	x	x	1%	x	x
O=c1c(NCCc2ccc(Cl)cc2)nccn1-c1ccccc1	i	91*	-2%	4%	i	i
Cc1ccc(/C=C/C(=O)Nc2nc(-c3cccs3)ns2)cc1	i	70*	0%	-3%	i	i
CC(=O)Nc1nc(C)c(-c2nc(N3CCCC(O)C3)no2)s1 (centres undefined)	x	x	x	-4%	x	x
O=S(=O)(O)c1cc(I)c(O)c2ncccc12	x	105*	x	14%[53.3 µM]	x	i
CCCn1c(=N)c(C(=O)NCC2CCCO2)cc2c(=O)n3cc(C)ccc3nc21 (centres undefined)	i	-8	-1%	-1%	i	13µM*

Screening results from PubChem BioAssay.
